# Assay results reported in the supplement of paper PMC3334620.
# Whole data set: some 33,000 sequences, median “E-score (-0.5 to 0.5)” near -0.035, cut for the highest 2% near 0.34. The full list was thinned out, with the highest values kept by preference.
# Target: T1, Mot3 (UniProt P54785)
# T1 sequence: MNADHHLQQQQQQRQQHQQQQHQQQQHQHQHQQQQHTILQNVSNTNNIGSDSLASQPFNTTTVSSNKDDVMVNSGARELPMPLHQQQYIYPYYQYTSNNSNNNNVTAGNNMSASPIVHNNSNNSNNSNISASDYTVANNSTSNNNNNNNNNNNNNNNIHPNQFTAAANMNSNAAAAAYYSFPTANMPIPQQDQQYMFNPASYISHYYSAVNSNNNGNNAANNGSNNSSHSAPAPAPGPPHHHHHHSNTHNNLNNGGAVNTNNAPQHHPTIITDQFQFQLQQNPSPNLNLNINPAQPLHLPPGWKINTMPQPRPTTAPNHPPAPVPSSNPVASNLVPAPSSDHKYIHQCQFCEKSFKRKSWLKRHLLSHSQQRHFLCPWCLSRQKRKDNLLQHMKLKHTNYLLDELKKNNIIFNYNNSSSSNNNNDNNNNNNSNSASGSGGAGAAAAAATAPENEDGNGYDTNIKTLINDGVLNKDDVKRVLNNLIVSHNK
# Test: PBM E-score (8-mer binding enrichment) (E-score (-0.5 to 0.5)); higher = stronger / more preferred TF binding
# Details: protein concentration: 200 nM; construct: GST-full length
# Procedure: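 Universal 'all 10-mer' protein binding microarrays (Agilent AMADID 015681) probed with GST-tagged S. cerevisiae TFs (full-length or DBD) made by in vitro transcription/translation (PURExpress), about 100-200 nM. Bound TF was detected with fluorescent anti-GST. Each ungapped 8-mer (which stands for itself and its reverse complement) is scored by the PBM enrichment score (E-score), a modified Wilcoxon-Mann-Whitney statistic from -0.5 to +0.5, computed with the Universal PBM Analysis Suite. Scale: above 0.35 generally sequence-specific binding.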
row,Sequence,PBM E-score
1,TGCTAAAA,0.0711
2,GCTTATCC,-0.179
3,CTTGTAAA,0.378
4,GAAGGAAA,0.454
5,CAGGAATG,-0.0291
6,ACCTACAC,0.258
7,AGCAGGAG,-0.0982
8,CCCATGGA,-0.187
9,AGCAGGTA,0.328
10,GGGTGTAA,0.223
11,CGGTCTAC,-0.0115
12,ATCAGGAC,-0.157
13,CTTACAGC,0.00061
14,AAGCAAGA,0.0175
15,ATGCTGCG,-0.101
16,CACATGTC,0.196
17,AAGGCAGT,-0.0323
18,GGTTTACA,0.333
19,AATAAGTA,0.124
20,ATGCAGGA,0.0312
21,ACGAAACT,-0.0505
22,TGTTATAA,0.35
23,AGTGCCCA,0.137
24,ATACACAG,0.332
25,AAGGAAGA,-0.0092

row,Sequence,PBM E-score
1,CAGAGAGC,-0.316
2,ATGGAACG,0.0262
3,GCGGACAC,-0.3
4,AAACGTGG,-0.0479
5,CGAAACTA,-0.136
6,AAATGCGG,-0.0946
7,CTTCCTGC,-0.0264
8,AGGCACAA,0.489
9,ACCCTTTA,0.167
10,CGGCATTC,-0.249
11,CTGCCTAA,0.258
12,CTCACACA,-0.0904
13,CTAGATAC,-0.0863
14,AGCCTGAA,0.223
15,TCGCGTAA,0.374
16,AGCTCAGC,-0.206
17,GATTAACA,0.338
18,AATACACT,0.259
19,ATTCCTTG,0.0459
20,TATACACA,0.364
21,GCTTACAC,0.178
22,ACTAGCAG,0.109
23,AGGATCGA,-0.0463
24,CCCAGGAC,-0.288
25,ATGAACGG,0.0117

row,Sequence,PBM E-score
1,CTCAGGCC,-0.129
2,CGCTGTTA,-0.0162
3,AAAGTGTC,0.0356
4,ACACGTGA,0.273
5,CTAAGGAC,-0.231
6,ATTACGTC,0.269
7,CGCGCTGC,-0.0871
8,AAAGCACT,-0.216
9,CCGTGTCA,0.277
10,GTCAGGGA,-0.339
11,AATGTAAA,0.374
12,AGCTGATC,-0.17
13,GCATTCTA,0.0333
14,AAATACAC,0.37
15,ACTACATC,0.173
16,CAATTACC,0.12
17,TAACACGA,0.402
18,GAGGTAAC,-0.0204
19,TAATTACA,0.372
20,CGATTACA,0.357
21,GTAGGCAA,0.49
22,CTCTCTGC,-0.112
23,AAGTAACC,0.00035
24,GGCCTCAA,0.00845
25,CAGGAACC,0.46

row,Sequence,PBM E-score
1,GCGTAACA,0.196
2,CTGCGTAA,0.302
3,AAGCAACT,-0.0233
4,GTCTGTAA,0.149
5,CTTCCTGA,-0.0128
6,CTAAGGAG,-0.254
7,CTACACGC,0.356
8,CAGTGTAG,0.154
9,AGGCAACA,0.482
10,ACTGTTGG,-0.221
11,GTAGGTGA,0.0361
12,TTGTAAAA,0.321
13,CTTAACAC,0.333
14,GACAGGCA,0.483
15,CGTCGCAC,-0.243
16,AACAGGAG,0.0835
17,AATGTAGA,0.221
18,GAGACTCA,-0.251
19,CCAGTGTA,0.0502
20,ATGTAACG,0.268
21,AAGGCAAC,0.487
22,ATATGACG,0.0195
23,GAACATGA,0.238
24,CGGCACCC,-0.126
25,ACATGAAC,0.256

row,Sequence,PBM E-score
1,GGTGTTTA,0.0636
2,AAAGCACC,-0.0982
3,CTCAGGGC,-0.29
4,AGACATGC,0.0904
5,ATGTGTAC,0.285
6,ATACCTCG,0.121
7,CTTCGGTC,-0.0958
8,CCGCGTAA,0.336
9,AAACAGCT,-0.268
10,GTGTTAAC,0.352
11,TGCAGTAA,0.0245
12,CGCCTTGA,-0.0273
13,CCCTTCGA,0.0666
14,ATGAACAT,0.252
15,CGACTTCC,-0.0315
16,GGTAGGTA,0.269
17,GTTCACGA,-0.101
18,GTATCCAA,-0.0981
19,ACGTTCTG,-0.0537
20,CTAAAGGC,0.35
21,CTTGGCAC,-0.0521
22,CACGCTTC,0.146
23,ACATGTAT,0.357
24,ACGTTAAA,0.3
25,GAATGTAA,0.295

row,Sequence,PBM E-score
1,AACTAAGA,0.0799
2,AAGGTGTG,-0.0849
3,ATTACAAT,0.299
4,CAAGTTGC,0.144
5,CGTGTTCA,0.273
6,CACAGGCC,0.0987
7,AACCTGGG,0.0477
8,GGAAGGTA,0.251
9,AAGCGTAA,0.0617
10,TAAGGATA,-0.102
11,AGGCAATC,0.481
12,ACTTTTCC,0.0601
13,GGAAGGCA,0.482
14,AGAAGGTG,-0.0242
15,GTATCGTA,0.197
16,CCTGTGCG,0.185
17,CGGAAACA,0.0963
18,CAACCAGA,0.0325
19,CATGTACA,0.387
20,ACCATGTC,0.223
21,TGATTACA,0.311
22,CGGCTTCA,-0.131
23,GCTGTATA,0.145
24,ATGCCTTC,0.36
25,ACATAGGC,0.373

row,Sequence,PBM E-score
1,ATAGGCTC,0.207
2,GCGTGTTA,0.393
3,AGAAGGCA,0.475
4,GCACAAGC,0.117
5,ATATGTGA,0.197
6,CCGGCAAG,-0.0693
7,ATTACACA,0.438
8,CTAGGAAA,0.246
9,CTGAACCA,0.0648
10,GAAGGATA,-0.0542
11,AGTATCGA,0.122
12,CATACACA,0.219
13,AGGCAAGG,0.483
14,TCAAGGAA,0.363
15,CCGCCTTC,-0.226
16,GAGAAATC,-0.077
17,CGGGCACA,0.0796
18,ACGTGTAC,0.343
19,GCACCTCC,-0.215
20,CGGCAACG,-0.0123
21,AGGAACAG,0.434
22,AGGTTTGG,-0.141
